PubChem BioAssay
Values joined by “and” are separate entries in the source; they are usually repeats but may differ in a detail not shown here. Identical values can stand only once. Active and inactive are the calls of the source.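 How the source made its calls, unless noted: active means compounds whose cell count with miR-34 switched on is under 0.7 times the count with it off; inactive means the rest.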 Where a SMILES comes first, the peptide text is derived from it. The star is where a group is joined. Cbz = O=C(OCc1ccccc1)*

Assays:
[1] = viability loss with induced miR-34 in A549 – imaging, A549 dox-inducible miR-34, nuclei and caspase counts, primary screen (AID 1347080); settings: A549 miR-34 inducible, Hoechst nuclei count, 48 h
[2] = MELAS cybrid and Rieske KO viability enhancers – cell-based, MELAS cybrids, Rieske KO mouse fibroblasts, CellTiter-Glo, primary screen (AID 1508586;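 active means mean z-score across replicates of 1.96 or higher in either the MELAS or the Rieske mutant cell line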;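 further: z relative to plate mean and SD of compound and empty wells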); settings: low glucose
[3] = stronger effect = lower value, cell number ratio, induced over uninduced
[4] = measured here: relative caspase fold change +Dox/-Dox
[5] = measured here: total cells with miR-34 induction, stronger effect = lower value
[6] = measured here: total cells without miR-34 induction
[7] = MELAS cybrid survival, CellTiter-Glo 48 h, stronger effect = higher value
[8] = Rieske KO mouse fibroblast survival, CellTiter-Glo 72 h
Further: test concentration not given here.

SMILES | fold change [1, 3] | fold change [1, 4] | cell count [1, 5] | cell count [1, 6] | z-score [2, 7] | z-score [2, 8]
CC1(C)S[C@H]2C(NC(=O)C(NC(=O)N3CCN(S(C)(=O)=O)C3=O)c3ccccc3)C(=O)N2C1C(=O)O (some centres not stated) | 0.882 (inactive) | 0.658 | 7720 | 8750 | -0.292 (inactive) | -0.225
COC1C=CO[C@@]2(C)Oc3c(C)c(O)c4c(O)c(c(C=NN5CCN(C)CC5)c(O)c4c3C2=O)NC(=O)C(C)=CC=CC(C)C(O)C(C)C(O)C(C)C(OC(C)=O)C1C (some centres not stated) | 0.973 (inactive) | 0.46 | 7970 | 8200 | -0.298 (inactive) | 0.515
CC(CCC(=O)O)C1CC[C@H]2[C@@H]3CC(O)[C@@H]4CC(O)CC[C@]4(C)[C@@H]3CC[C@]12C (some centres not stated) | 0.928 (inactive) | 0.729 | 9520 | 10300 | -0.299 (inactive) | 0.38
Oc1ccc(C2COc3cc(O)ccc3C2)cc1 (configuration not stated) | 1.04 (inactive) and 0.979 (inactive) | 1.09 and 0.678 | 6090 and 7580 | 5860 and 7740 | -0.326 (inactive) | -0.182
CC(C)CC(C=O)NC(=O)C(CC(C)C)NC(=O)C(CC(C)C)NC(=O)OCc1ccccc1 (stereo not drawn) (Cbz-Leu-Leu-Leu-aldehyde; configuration not given here) | 0.872 (inactive) | 0.735 | 2300 | 2640 | -0.114 (inactive) | -3.43
COc1cc2c(cc1Cc1cccc(Cl)c1F)c(=O)c(C(=O)O)cn2C(CO)C(C)C (configuration not stated) | 0.611 (active) | 1.26 | 3970 | 6500 | -0.198 (inactive) | 0.532
CC(C)CC(NC(=O)C(CCc1ccccc1)NC(=O)CN1CCOCC1)C(=O)NC(Cc1ccccc1)C(=O)NC(CC(C)C)C(=O)[C@@]1(C)CO1 (some centres not stated) | 0.898 (inactive) | 1.94 | 778 | 867 | -0.243 (inactive) | -3.69
CC1(C)S[C@@H]2C(NC(=O)Cc3ccccc3)C(=O)N2C1C(=O)O (some centres not stated) | 0.875 (inactive) | 0.906 | 7910 | 9040 | 0.0178 (inactive) | -0.226
O=C(CCCCCCC(=O)Nc1ccc(C2OC(CSc3nc(-c4ccccc4)c(-c4ccccc4)o3)CC(c3ccc(CO)cc3)O2)cc1)NO (configuration not stated) | 0.92 (inactive) | 0.644 | 6200 | 6750 | -0.366 (inactive) | 1.07
CC1=C(CC(=O)O)c2cc(F)ccc2C1=Cc1ccc(S(C)=O)cc1 (configuration not stated) | 0.878 (inactive) | 0.667 | 7920 | 9010 | -0.193 (inactive) | 0.691
CC1OC(OCC2OC(Oc3c(-c4ccc(OCCO)c(OCCO)c4)oc4cc(OCCO)cc(O)c4c3=O)C(O)C(O)C2O)C(O)C(O)C1O (configuration not stated) | 0.984 (inactive) | 0.465 | 7700 | 7830 | -0.513 (inactive) | -0.15
CCCCNc1ncc(C(=O)NCc2ccc(-n3ccnc3)cc2)c(NC2CCC(O)CC2)n1 (configuration not stated) | 1.3 (inactive) | 0.249 | 2450 | 1880 | 5.49 (active) | -1.88
COc1cc(C(C)=O)ccc1O | 0.901 (inactive) | 0.815 | 7660 | 8500 | -0.427 (inactive) | -0.0762
Nc1ncn(C2CC(O)C(CO)O2)c(=O)n1 (configuration not stated) | 0.936 (inactive) | 0.727 | 7530 | 8050 | -0.461 (inactive) | 0.644
O=C(OC1C[N+]2(CCCOc3ccccc3)CCC1CC2)C(O)(c1cccs1)c1cccs1 (configuration not stated) | 0.946 (inactive) | 1.31 | 8940 | 9450 | -0.202 (inactive) | -0.179
CNC(=O)c1ccccc1Sc1ccc2c(C=Cc3ccccn3)n[nH]c2c1 | 0.918 (inactive) | 0.851 | 2240 | 2440 | 1.15 (inactive) | -0.442
CCN(CC)CCOC(=O)c1ccc(N)cc1Cl | 0.9 (inactive) | 1.29 | 9150 | 10200 | -0.309 (inactive) | -0.153
CNC(=C[N+](=O)[O-])NCCSCc1ccc(CN(C)C)o1 | 0.921 (inactive) | 0.82 | 7800 | 8470 | -0.3 (inactive) | -0.112
CC(NC(=O)C(O)c1cc(F)cc(F)c1)C(=O)NC1C(=O)N(C)c2ccccc2-c2ccccc21 (configuration not stated) | 0.896 (inactive) | 0.875 | 8040 | 8970 | -0.323 (inactive) | 1.18
CC1(C)S[C@@H]2C(NC(=O)C(N)c3ccccc3)C(=O)N2C1C(=O)O (some centres not stated) | 0.917 (inactive) | 0.571 | 8070 | 8800 | -0.241 (inactive) | -0.225
N#CC(=C(N)Sc1ccc(N)cc1)c1ccccc1C(F)(F)F | 0.906 (inactive) | 0.881 | 4690 | 5170 | -0.31 (inactive) | 0.82
CC1CC(C(=O)O)C2CC[C@]3(C)C(=CC[C@H]4[C@@]5(C)CCC(O)C(C)(C)[C@@H]5CC[C@]43C)[C@H]2C1C (some centres not stated) | 0.867 (inactive) | 0.88 | 8220 | 9470 | -0.234 (inactive) | 0.804
